The values that follow come from PubChem BioAssay.

The nature of experiment [1]: compound effects on lung adenocarcinoma cell viability – A549, calcein-AM fluorescence, 48 h, basal, profiling panel (AID 1162). Further: test concentration not given here. The following applies: higher = more signal.
Experiment [2] can be described thus: compound effects on differentiated 3T3-L1 adipocyte viability – cell-based, 3T3-L1 adipocytes, calcein-AM fluorescence, 48 h, basal, profiling panel (AID 1163). Further: test concentration not given here. The settings on record: 3T3-L1 adipocytes viability, higher = more signal.
The nature of experiment [3]: compound effects on hepatocellular carcinoma cell viability – HepG2, calcein-AM fluorescence, 48 h, basal, profiling panel (AID 1164). Further: test concentration not given here. The following applies: higher = more signal.
A short description of experiment [4]: compound effects on multiple myeloma cell viability – MM1S, calcein-AM fluorescence, 48 h, basal, profiling panel (AID 1165).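 Further: viability of MM1S multiple myeloma cells under basal unstimulated conditions; test concentration not given here.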 The following applies: higher = more signal.
Experiment [5] is described as follows: calcein-AM signal in unstimulated myeloma cells – cell-based, calcein-AM fluorescence, 48 h, PK04 Diversity Set, profiling panel (AID 1166).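 Further: cells grown under basal conditions without added stimulus; test concentration not given here.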 The following applies: RPMI8226 myeloma viability, higher = more signal.
Experiment [6] can be described thus: JC-1 mitochondrial signal, unstimulated HepG2 cells – cell-based, JC-1 fluorescence, 24 h, 100 nL compound, profiling panel (AID 1167). Further: test concentration not given here. The settings on record: HepG2 mitochondrial potential, higher = more signal.
Experiment [7] can be described thus: JC-1 mitochondrial signal, unstimulated adipocytes – cell-based, JC-1 fluorescence, 3T3-L1 adipocytes, 24 h, 100 nL compound, profiling panel (AID 1168). Further: test concentration not given here. The following applies: JC-1 mitochondrial fluorescence, higher = more signal, called active from +8 up or from −8 down.
A short description of experiment [8]: JC-1 mitochondrial signal, unstimulated myeloma cells – cell-based, JC-1 fluorescence, RPMI8226, 24 h, 100 nL compound, profiling panel (AID 1169). Further: test concentration not given here. The following applies: JC-1 mitochondrial potential fluorescence, higher = more signal.
Experiment [9] can be described thus: JC-1 mitochondrial signal, unstimulated MM1S myeloma – cell-based, JC-1 fluorescence, 24 h, 100 nL compound, profiling panel (AID 1170). Further: test concentration not given here. The settings on record: MM1S mitochondrial potential, higher = more signal.
Experiment [10] in a line: resazurin metabolic signal in A549 cells – cell-based, resazurin fluorescence, 24 h, PK04 Diversity Set, profiling panel (AID 1171). Further: test concentration not given here. The settings on record: A549 viability, higher = more signal, called active from +8 up or from −8 down.
A short description of experiment [11]: resazurin metabolic signal in HepG2 cells – cell-based, resazurin fluorescence, 24 h, PK04 Diversity Set, profiling panel (AID 1172). Further: test concentration not given here. The settings on record: HepG2 viability, higher = more signal. Background: The colour change of resazurin is a common sign of viable cells or microbes.
The nature of experiment [12]: budding yeast growth changes without added modifier – OD600, strain BY4716, 24 h, basal condition, primary screen (AID 1173). The settings on record: S. cerevisiae BY4716 growth, OD600, 24 h; higher = more signal, called active from +8 up or from −8 down.
Experiment [13] can be described thus: viability profiling in MM1S myeloma cells – cell-based, resazurin fluorescence, basal, 24 h, PK04 Diversity Set, profiling panel (AID 1174). Further: test concentration not given here. The settings on record: higher = more signal, called active from +8 up or from −8 down.
Experiment [14] has as its target Dihydroorotate dehydrogenase (quinone), mitochondrial (Plasmodium falciparum (isolate 3D7)) (UniProt Q08210). Put plainly: inhibition of P. falciparum DHODH – biochemical, C-terminal His tag, absorbance 600 nm, primary screen (AID 1175).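 Further: recombinant parasite enzyme with a five histidine tag at its C terminus; test concentration not given here.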 The following applies: PfDHODH enzyme, DCIP absorbance 600 nm; higher = more signal, called active from +8 up or from −8 down.
Experiment [15] can be described thus: inhibition of PAO1 biofilm formation – strain PAO1, LB-PBS medium, absorbance 600 nm, primary screen (AID 1176). Further: test concentration not given here. The settings on record: P. aeruginosa PAO1 growth/biofilm, A600, 12 h; higher = more signal.
Experiment [16] can be described thus: growth modulation of vineyard yeast isolate – strain RM11-1a, OD600, basal, 24 h, primary screen (AID 1177).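 Further: cultures grown under basal conditions with no added stressor; test concentration not given here.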 The following applies: S. cerevisiae RM11-1a growth, OD600, 24 h; higher = more signal, called active from +8 up or from −8 down.
The nature of experiment [17]: growth of efflux-deficient E. coli DRC39 – strain DRC39, OD650, 24 h, E. coli filamentation inducers, primary screen (AID 1178).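 Further: growth measured as culture turbidity by optical density at 650 nm; test concentration not given here.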 The following applies: E. coli DRC39 acrAB, higher = more signal, called active from +8 up or from −8 down.
The nature of experiment [18]: growth of efflux-deficient E. coli DRC39 – strain DRC39, OD650, 48 h, E. coli filamentation inducers, primary screen (AID 1179).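 Further: screen aims at cell division blockers that make cells filament.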 The settings on record: E. coli DRC39 delta-acrAB growth, higher = more signal, called active from +8 up or from −8 down.
A short description of experiment [19]: viability profiling in RPMI8226 myeloma cells – cell-based, resazurin fluorescence, basal, 24 h, PK04 Diversity Set, profiling panel (AID 1180).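 Further: RPMI8826 multiple myeloma cell line at 5000 cells per well; test concentration not given here.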 The following applies: higher = more signal.
In experiment [20] the target is E3 ubiquitin-protein ligase XIAP (Homo sapiens) (UniProt P98170). Put plainly: small molecules binding XIAP protein – biophysical, small-molecule microarray, fluorescence 635 nm, primary screen (AID 1181).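 Further: score merges 667 nm emission and signal to noise over triplicate slides.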 The settings on record: higher = more signal.

Calls of active or inactive are those of the source. Unless noted, how the calls were made is not given here.

Chain of Dihydroorotate dehydrogenase (quinone), mitochondrial (Plasmodium falciparum (isolate 3D7)) (Q08210 whole entry, looked up): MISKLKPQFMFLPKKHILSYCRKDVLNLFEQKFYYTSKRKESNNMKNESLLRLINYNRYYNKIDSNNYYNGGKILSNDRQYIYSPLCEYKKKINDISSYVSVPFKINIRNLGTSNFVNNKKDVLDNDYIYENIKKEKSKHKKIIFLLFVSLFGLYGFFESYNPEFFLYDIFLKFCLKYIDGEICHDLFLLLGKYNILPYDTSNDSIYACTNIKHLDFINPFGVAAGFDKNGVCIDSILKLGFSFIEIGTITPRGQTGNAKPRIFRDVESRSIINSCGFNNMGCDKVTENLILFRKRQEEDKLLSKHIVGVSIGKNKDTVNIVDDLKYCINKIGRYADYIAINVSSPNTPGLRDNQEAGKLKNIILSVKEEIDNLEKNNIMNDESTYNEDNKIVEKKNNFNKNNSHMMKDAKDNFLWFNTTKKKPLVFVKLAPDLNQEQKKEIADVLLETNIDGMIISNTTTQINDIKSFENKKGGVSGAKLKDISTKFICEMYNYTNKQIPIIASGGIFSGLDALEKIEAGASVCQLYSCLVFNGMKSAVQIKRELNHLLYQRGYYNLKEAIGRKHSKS
Chain of E3 ubiquitin-protein ligase XIAP (Homo sapiens) (P98170 whole entry, looked up): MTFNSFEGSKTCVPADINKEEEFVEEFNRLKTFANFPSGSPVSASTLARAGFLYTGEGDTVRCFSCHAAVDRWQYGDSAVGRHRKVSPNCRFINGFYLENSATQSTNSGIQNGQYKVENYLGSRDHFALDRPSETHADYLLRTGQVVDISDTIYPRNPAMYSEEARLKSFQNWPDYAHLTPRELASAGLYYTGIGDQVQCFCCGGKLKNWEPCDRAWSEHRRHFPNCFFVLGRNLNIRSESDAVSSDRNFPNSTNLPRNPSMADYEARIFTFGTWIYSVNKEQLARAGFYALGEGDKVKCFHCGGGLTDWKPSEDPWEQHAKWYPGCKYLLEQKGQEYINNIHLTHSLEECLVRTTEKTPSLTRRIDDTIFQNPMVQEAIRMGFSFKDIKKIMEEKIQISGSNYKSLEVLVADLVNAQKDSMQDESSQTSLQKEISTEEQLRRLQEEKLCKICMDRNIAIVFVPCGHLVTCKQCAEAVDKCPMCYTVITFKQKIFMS

Regarding `O=C1OCCC=C[C@H]2OC34C=CCN(Cc5ccccc5)C(=O)[C@H]3N(CCCO)C(=O)[C@@H]4C12` (stereo not given in full), the z-score in experiment [1] is 0.577; in experiment [2], 1.66; in [3], -1.04; in [4], 0.0832; in experiment [5] it was -0.0189; in experiment [6], 0.161. In addition, the z-score is -0.282 (inactive) in experiment [7]; 0.798 in experiment [8]; -0.559 in experiment [9]; 0.233 (inactive) in experiment [10]; 0.35 in experiment [11]; -0.625 (inactive) in [12]. Moreover, the z-score in [13] is 1.33 (inactive); in experiment [15] it was 0.152 (inactive); in experiment [16], -0.0921 (inactive); in experiment [17], -0.638 (inactive); in [18] it was 0.129 (inactive); in experiment [19] it was 0.165. In addition, the composite z-score in [14] was -1.01 (inactive); in [20], -0.0116.

`COCCOC(=O)N1C(=O)[C@@]2(c3cc(C#CC4=CCCCC4)ccc31)[C@H](C(=O)NC[C@H](O)c1ccccc1)[C@H]1C(=O)O[C@H](c3ccccc3)[C@H](c3ccccc3)N1[C@@H]2c1ccc(O)cc1`: the z-score in [1] was -0.144; in experiment [2], 1.3; in experiment [3], -0.34; in [4], -2.81; in [5], -3.45; in [6], -2.71. Also, the z-score was 1.35 (inactive) in experiment [7]; -0.657 in [8]; 0.0116 in experiment [9]; -1.09 (inactive) in experiment [10]; -0.789 in experiment [11]; -0.571 (inactive) in [12]. For the same compound, the z-score is -0.925 (inactive) in experiment [13]; 1.01 (inactive) in [15]; 1.55 (inactive) in [16]; -0.237 (inactive) in experiment [17]; 0.174 (inactive) in experiment [18]; -1.73 in [19]. Moreover, the composite z-score was 0.409 (inactive) in [14] and -0.02 in experiment [20].

Consider `CC(=O)NCCCC[C@@H]1NC(=O)[C@@H]2C[C@H](C(=O)NCCCCN(C)C)[C@H](c3ccc(O)cc3)N2C1=O`, for which the z-score in experiment [1] is 1.42; in experiment [2] it was -0.582; in experiment [3], 0.374; in experiment [4], 0.213; in [5] it was 0.93; in [6], 0.709. For the same compound, the z-score is 1.05 (inactive) in experiment [7]; -0.293 in experiment [8]; -0.504 in [9]; 0.854 (inactive) in experiment [10]; 0.801 in experiment [11]; -0.397 (inactive) in experiment [12]. Further, the z-score was 0.925 (inactive) in [13]; -0.201 (inactive) in [15]; 0.037 (inactive) in experiment [16]; 1.23 (inactive) in experiment [17]; 1.51 (inactive) in experiment [18]; 1.15 in experiment [19]. The composite z-score in experiment [14] is -0.0536 (inactive); in [20], -0.23.

Regarding `COc1cc(CO)ccc1OC(C)=O`, the z-score in [1] was 0.653; in [2], 0.584; in [3], 1.04; in experiment [4], 1.12; in [5], 1.19; in [6] it was 0.302. The z-score in experiment [7] was 0.791 (inactive); in [8], 0.41; in experiment [9], 0.433; in experiment [10], -1.08 (inactive); in experiment [11] it was -0.386; in [12] it was -0.277 (inactive). The z-score in experiment [13] was -0.779 (inactive); in [15], -0.248 (inactive); in [16], -1.18 (inactive); in experiment [17] it was 0.35 (inactive); in experiment [18], 0.915 (inactive); in experiment [19] it was -0.927. The composite z-score in experiment [14] is -1.75 (inactive); in [20], -0.17.

Regarding `O=C1C[C@]2(c3ccc([N+](=O)[O-])cc3)C(=O)N(CC(F)(F)F)c3cc(CO)ccc3[C@H]2N1CC12CC3CC(CC(C3)C1)C2`, the z-score was 0.831 in [1]; -0.425 in experiment [2]; 0.655 in experiment [3]; 0.489 in experiment [4]; 0.0342 in [5]; 0.91 in experiment [6]. Moreover, the z-score is -1.2 (inactive) in experiment [7]; 0.308 in [8]; -0.964 in [9]; -0.399 (inactive) in experiment [10]; 0.961 in experiment [11]; 0.695 (inactive) in [12]. The z-score was -1.2 (inactive) in experiment [13]; 0.503 (inactive) in [15]; -0.319 (inactive) in experiment [16]; 0.973 (inactive) in experiment [17]; 0.672 (inactive) in experiment [18]; -0.157 in experiment [19]. Moreover, the composite z-score is -3.73 (inactive) in experiment [14] and -0.222 in [20].

In the case of `CCCCC=C[C@@H](NC(=O)c1ccc(C(=O)OC)cc1)c1ccccc1`, the z-score in experiment [1] was -1.19; in [2] it was -0.87; in [3], -0.721; in [4] it was -2.31; in experiment [5], -2.6; in experiment [6], -1.33. Moreover, the z-score was -0.346 (inactive) in [7]; -0.862 in experiment [8]; -1.38 in [9]; 3.37 (inactive) in experiment [10]; 2.26 in experiment [11]; 0.399 (inactive) in experiment [12]. The z-score in experiment [13] is 1.13 (inactive); in experiment [15], -0.567 (inactive); in [16], 1.18 (inactive); in experiment [17] it was -0.0227 (inactive); in experiment [18], 0.623 (inactive); in [19], 3.78. In addition, the figures for the composite z-score in [14] and in [20] were -0.543 (inactive) and -0.145, respectively.

In the case of `C=CC(=C)C1=CCO[C@@H]1[C@H]1CCCN1S(=O)(=O)c1ccccc1[N+](=O)[O-]`, the z-score in experiment [1] was -0.387; in experiment [2], 1.19; in experiment [3], 0.324; in experiment [4] it was -1.69; in [5], -1.07; in experiment [6], 0.248. Also, the z-score in experiment [7] was -0.736 (inactive); in [8], -0.112; in experiment [9] it was -0.233; in experiment [10], 0.707 (inactive); in experiment [11], 1.09; in experiment [12] it was -0.793 (inactive). Further, the z-score is -0.22 (inactive) in experiment [13]; -0.578 (inactive) in experiment [15]; 0.223 (inactive) in experiment [16]; 0.858 (inactive) in experiment [17]; 0.714 (inactive) in experiment [18]; 0.187 in [19]. The composite z-score is -0.426 (inactive) in [14] and -0.119 in experiment [20].

As to `CCCCCN1CC=CC23O[C@@H]4C=CCOC(=O)[C@@H]4[C@H]2C(=O)N(CCCO)[C@@H]3C1=O` (stereo not given in full), the z-score is -0.279 in experiment [1]; 2.21 in experiment [2]; -0.721 in experiment [3]; 0.364 in experiment [4]; -0.0478 in [5]; -1.29 in experiment [6]. The z-score in [7] is -0.883 (inactive); in experiment [8], -0.022; in experiment [9] it was 0.208; in experiment [10], -0.15 (inactive); in [11], 0.22; in experiment [12], -0.988 (inactive). Also, the z-score is 0.806 (inactive) in experiment [13]; 0.0837 (inactive) in experiment [15]; -0.0379 (inactive) in experiment [16]; -0.625 (inactive) in experiment [17]; 0.244 (inactive) in [18]; 0.217 in experiment [19]. Further, the composite z-score was -1.67 (inactive) in [14] and -0.0988 in experiment [20].

As to `COc1ccc(C#Cc2ccc3c(c2)[C@]2(C(=O)N3)[C@H](C(=O)NC[C@H](O)c3ccccc3)[C@H]3C(=O)O[C@H](c4ccccc4)[C@H](c4ccccc4)N3[C@@H]2c2ccccc2OCCO)cc1`, the z-score is -1.86 in experiment [1]; 0.0393 in experiment [2]; -3.16 in [3]; -3.35 in experiment [4]; -3.4 in experiment [5]; -2.27 in [6]. In addition, the z-score in experiment [7] is 2.97 (inactive); in [8], -0.865; in [9], -1.7; in experiment [10], -1.58 (inactive); in [11] it was -1.62; in [12], 1.32 (inactive). Further, the z-score is -4.48 (inactive) in experiment [13]; 2.4 (inactive) in [15]; 2.27 (inactive) in experiment [16]; -0.444 (inactive) in [17]; -0.849 (inactive) in [18]; -5.2 in [19]. Also, the composite z-score in experiment [14] is -0.0131 (inactive); in experiment [20] it was 0.0297.
